Assay results reported in PubChem BioAssay AID1671190 (National Center for Advancing Translational Sciences (NCATS), 2021).
About 6,100 (1.1%) of roughly 580,000 compounds were called active. About 15% were inconclusive and are not listed. What follows is part of a selection rich in actives, with near analogues and random picks from the rest. Unmarked numbers belong to inactive results. Calls follow the shape of the dose curve; as a rule, active = well fitted inhibition curve with a large enough effect; inconclusive = small, poorly fitted or top-dose-only effect, or another doubt; inactive = no such curve, though single readings can be large or run the other way.

molecular target: Polyunsaturated fatty acid lipoxygenase ALOX12 (Homo sapiens) (UniProt P18054); assay: Primary qHTS assay for inhibitors of human arachidonate 12S-lipoxygenase (ALOX12): Round 2; conditions: purified 12hLO, xylenol orange hydroperoxide absorbance; series mostly up to 108 µM; activity change, negative = inhibition: at the top concentration
In short: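 Hydroperoxide product was detected by ferrous iron/xylenol orange as the 573 to 405 nm absorbance ratio. Arachidonic acid at 40 uM (final) was turned over for 30 min at room temperature by 150 nM human 12hLO, pH 7.0 Hepes buffer, after 15 min compound preincubation.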
% is scaled to controls: 0 for no effect and ±100 for the full control effect; potency is read from the fitted curve at half-maximal effect.

Sequence of Polyunsaturated fatty acid lipoxygenase ALOX12 (Homo sapiens) (P18054 whole entry, looked up): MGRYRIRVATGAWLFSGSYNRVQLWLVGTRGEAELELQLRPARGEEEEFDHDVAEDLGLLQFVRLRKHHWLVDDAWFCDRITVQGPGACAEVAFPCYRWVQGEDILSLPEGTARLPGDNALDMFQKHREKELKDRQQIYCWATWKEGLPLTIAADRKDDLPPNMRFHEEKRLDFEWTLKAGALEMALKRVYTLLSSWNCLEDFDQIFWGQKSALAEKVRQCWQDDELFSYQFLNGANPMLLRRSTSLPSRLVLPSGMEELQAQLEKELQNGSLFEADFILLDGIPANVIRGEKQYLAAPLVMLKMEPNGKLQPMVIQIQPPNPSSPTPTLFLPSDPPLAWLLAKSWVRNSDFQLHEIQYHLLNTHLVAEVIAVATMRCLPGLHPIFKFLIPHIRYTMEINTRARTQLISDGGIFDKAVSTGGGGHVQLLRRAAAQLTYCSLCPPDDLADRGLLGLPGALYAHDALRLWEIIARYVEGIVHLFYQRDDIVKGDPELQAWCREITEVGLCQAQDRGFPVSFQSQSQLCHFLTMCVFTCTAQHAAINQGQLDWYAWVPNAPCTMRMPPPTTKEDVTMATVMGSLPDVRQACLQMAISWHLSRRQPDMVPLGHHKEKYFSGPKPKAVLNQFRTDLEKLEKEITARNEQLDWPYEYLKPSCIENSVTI

SMILES | activity change, negative = inhibition | Potency
Cc1oc(C)c2c(=O)cc(-c3ccc4c(c3)OCO4)cc(OC(=O)c3ccc(Cl)cc3)c12 | 6.01% | 
CC(C)Oc1ccc(-c2cc(C(=O)NCc3ccncc3)c3ccccc3n2)cc1 | 2.41% | 
Cc1ccc(OCCC(=O)Nc2cc3c(cc2Cl)OCCO3)c(C)c1 | 7.57% | 
CC(C)(C)c1ccc(/C=N/NC(=O)c2ccccc2)cc1 | 27.4% | 
COc1ccc(-c2cc(NC=O)c3ncc(-c4ccccc4)n3c2)cc1OC | -5.7% | 
Cc1[nH]c2ccccc2c1CC(=O)NCc1ccc(CN2CCCC2)cc1 | 0.463% | 
COc1ccc(-c2nc(CSCC(=O)N(C)c3ccccc3)co2)cc1 | -7.47% | 
CNC(NC(=O)c1ccc(C)cc1)C(Cl)(Cl)Cl (stereo unspecified) | 3.19% | 
CC(=O)OC1C2COC(O2)C(OC(C)=O)C1OC(C)=O (stereo unspecified) | -25.1% | 
O=C(Nc1ccccc1Br)c1nc2ccccc2nc1N1CCOCC1 | 23.4% | 
Cc1ccc(C)c(N2CCN(c3ccc4cc(S(=O)(=O)N5CCC(C)CC5)ccc4n3)CC2)c1 |  | 50.1 µM (active)
CC(C)C(=O)Nc1cc(Cl)ccc1Cl | 1.43% | 
O=C(O)c1ccc(CSc2ccc(Cl)cc2Cl)cc1 | -47.7% | 
Cc1[nH]c2ccccc2c1/C=N/c1sc2c(c1C#N)CCC(C)C2 (stereo unspecified) |  | 22.4 µM (active)
COc1cccc(-c2nc3nc(C)cc(C)n3c2NC2CCCCC2)c1 | -25% | 
CC(C)(C)NC(=O)C(CCc1ccccc1)n1c(=O)c(-c2ccccc2)nc2ccccc21 (stereo unspecified) | -1.34% | 
CCCCCCc1ccc(/C(C)=C\C(=O)O)cc1 | -0.714% | 
COc1cccc(-c2nc3n(n2)C(c2ccccc2Cl)C(C(N)=O)=C(C)N3)c1 (stereo unspecified) | 337% | 
CC1CC(=O)Nc2ccccc2N1S(=O)(=O)c1cccs1 (stereo unspecified) | 148% | 
COC(=O)CN1C(=O)C(O)=C(C(C)=O)C1c1ccc([N+](=O)[O-])cc1 (stereo unspecified) | -12.7% | 
Cc1oc(-c2ccccc2)nc1Cn1ncc2ccccc2c1=O | -5.85% | 
Cc1cccc(NC(=O)c2cccc(C(=O)Nc3cccc(C)c3C)n2)c1C |  | 3.16 µM (active)
CCOc1c(Br)cc(/C=C/C(=O)c2ccc(OC)c(OC)c2)cc1OC | -4.63% | 
COc1ccccc1Oc1coc2cc(OCc3ccc(Cl)cc3)ccc2c1=O | -11% | 
c1ccc([C@@H]2CNC[C@H]2COCC2CC2)nc1 | 0.121% | 
CCNC(=O)[C@@H]1CCCN1[C@@H](C(=O)NC)c1ccccc1OC | 31.9% [at 176 µM] | 

SMILES | activity change, negative = inhibition | Potency
CC1=C[C@@H](CN(C)CCc2ccccn2)[C@H](C(C)C)C[C@H]1Cc1nnc(-c2ccccc2F)o1 | 41.6% | 
Cc1cc(CN2CCN(Cc3nc(C(C)(C)C)no3)CC2)no1 | 2.24% | 
Cc1nc2nc(NCc3cc(F)cc(F)c3)[nH]n2c(=O)c1C | 3.05% | 
COC(=O)COc1ccc2c(=O)c(Oc3ccccc3Br)coc2c1 | 0% | 
COc1ccccc1-c1cc(NC(C)=O)c2ncc(-c3ccc(F)cc3)n2c1 |  | 44.7 µM (active)
S=c1[nH]nc(CSCc2ccc(Cl)cc2Cl)n1-c1ccccc1 |  | 28.2 µM (active)
CCn1cc(CN2CCCC23CCN(c2ccc(C(F)(F)F)cn2)CC3)cc1C#N | 52.7% | 
CCc1nc2ccc(C(=O)NCc3ccc(OC)cc3)cn2c1N(CC)Cc1cccc(Br)c1 | -13.1% | 
Cn1c(COc2ccc(Cl)cc2)nnc1SCC(O)COc1ccc(C(C)(C)C)cc1 (stereo unspecified) | -24.4% | 
O=C(NC(c1ccc(-c2ccccc2)cc1)c1cnccn1)C1CCN(CCOc2ccc(Cl)cc2Cl)CC1 (stereo unspecified) |  | 44.7 µM (active)
NCC(=O)N1CCCC2(Cc3ccccc3CN2C(=O)c2cccc(Cl)c2)C1 (stereo unspecified) | 42.1% | 
O=C(NC1CCS(=O)(=O)C1)c1cc2ccccc2oc1=O (stereo unspecified) | -5.29% | 
O=C(Nc1ccccc1)Nc1cc(S(=O)(=O)N2CCOCC2)ccc1NCC1CCCO1 (stereo unspecified) | 23.8% | 
CCN(CC)CCCCNc1ncc2c(n1)N(C)C(=O)N(c1c(Cl)c(OC)cc(OC)c1Cl)C2 |  | 34.3 µM (active)
C=CCOc1cccc(C2C(C(=O)c3ccc(C)o3)=C(O)C(=O)N2c2nnc(C)s2)c1 (stereo unspecified) |  | 39.8 µM (active)
CCn1nc(C(=O)Nc2ccccn2)c2ccccc2c1=O | -0.227% | 
Cn1c(=O)[nH]c(=O)c2c1nc(SCCO)n2Cc1ccc(Cl)cc1 | -28.4% | 
CCN(CC)CCC(=O)Nc1c(C(=O)OC)[nH]c2ccccc12 | 2.76% | 
COc1ccccc1C(=O)N1CCCN(CCc2ccccc2)c2ccccc21 | -8.95% | 
O=C(Cc1ccc(F)cc1)N1CCC2(CC1)NC(=O)N(c1ccccc1)N2 |  | 5.01 µM (active)
Cc1ccc(-c2csc(N(Cc3ccco3)C(=O)c3cccs3)n2)cc1 | -3.04% | 
O=C(Nc1cccc2cccnc12)C1=C(c2ccccc2)S(=O)(=O)CCO1 | 23.8% | 
CC(C)CNC(=S)NNC(=O)c1nn(C)cc1Cl | -17.6% | 
CNC(=O)NC(=O)CSc1nnc(-c2ccc(F)cc2)n1CC1CCCO1 (stereo unspecified) | -1.78% | 
O=C(NNC(=S)NC1CC2CCC1C2)c1ccc(Cl)cc1 (stereo unspecified) | 0% | 
